Results: PubChem BioAssay AID1159580 (chemical genetic matrix, 2015)
Screen size: about 5,500 compounds; about 2,000 (36%) were called active. Inconclusive results (about 18%) are left out. Cut-off read from the data, not from the text of the source: active = normalized growth mostly below about 0.91 (no sharp cut-off); inconclusive = no clear call, values can overlap the other calls; inactive = mostly above about 0.92. The list shows a part of the results.

Assay: chemical genetic growth profiling, strain panel (AID 1159580);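 note: tested at 20 µM; growth read once vehicle control cultures reached saturation at 30 °C; 1 = growth at the plate median or of vehicle wells; lower values mean less growth of the strain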
Conditions: growth OD

Measured: normalized growth

CCCCOC(=O)c1ccccc1C(=O)OCCCC
active: S. cerevisiae deletion strains, locus YLR262C, strain YPT6 (second series), stronger effect = lower value 0.838
inactive: S. cerevisiae deletion strains, locus YJR066W, strain TOR1, stronger effect = lower value 0.92 | S. cerevisiae deletion strains, locus YJR075W, strain HOC1, stronger effect = lower value 0.991 | S. cerevisiae deletion strains, locus YKL009W, strain mrt4, stronger effect = lower value 0.941 | S. cerevisiae deletion strains, locus YKL068W, stronger effect = lower value 0.977 | S. cerevisiae deletion strains, locus YKL085W, strain MDH1 (second series), stronger effect = lower value 0.984 | S. cerevisiae deletion strains, locus YKL085W, strain MDH1, stronger effect = lower value 0.984 | S. cerevisiae deletion strains, locus YKL160W, strain elf1, stronger effect = lower value 0.985 | S. cerevisiae deletion strains, locus YKL190W, strain CNB1, stronger effect = lower value 0.972 | S. cerevisiae deletion strains, locus YKR001C, strain vps1, stronger effect = lower value 0.983 | S. cerevisiae deletion strains, locus YKR026C, strain gcn3, stronger effect = lower value 0.986 | S. cerevisiae deletion strains, locus YKR091W, strain srl3, stronger effect = lower value 0.982 | S. cerevisiae deletion strains, locus YLL001W, strain dnm1, stronger effect = lower value 0.987 | S. cerevisiae deletion strains, locus YLL026W, stronger effect = lower value 0.982 | S. cerevisiae deletion strains, locus YLL041C, strain sdh2, stronger effect = lower value 0.975 | S. cerevisiae deletion strains, locus YLR027C, strain aat2, stronger effect = lower value 0.974 | S. cerevisiae deletion strains, locus YLR039C, strain RIC1, stronger effect = lower value 0.941 | S. cerevisiae deletion strains, locus YLR058C, strain SHM2, stronger effect = lower value 0.968 | S. cerevisiae deletion strains, locus YLR102C, strain apc9, stronger effect = lower value 0.982 | S. cerevisiae deletion strains, locus YLR113W, strain HOG1, stronger effect = lower value 0.89 | S. cerevisiae deletion strains, locus YLR221C, strain rsa3, stronger effect = lower value 0.957 | S. cerevisiae deletion strains, locus YLR258W, strain gsy2, stronger effect = lower value 0.974 | S. cerevisiae deletion strains, locus YLR262C, strain YPT6, stronger effect = lower value 0.931 | S. cerevisiae deletion strains, locus YLR268W, strain sec22, stronger effect = lower value 0.96 | S. cerevisiae deletion strains, locus YLR320W, strain mms22, stronger effect = lower value 0.924 | S. cerevisiae deletion strains, locus YLR330W, strain CHS5, stronger effect = lower value 0.977 | S. cerevisiae deletion strains, locus YLR342W, strain FKS1 (second series), stronger effect = lower value 0.875 | S. cerevisiae deletion strains, locus YLR342W, strain FKS1, stronger effect = lower value 0.948 | S. cerevisiae deletion strains, locus YLR357W, strain rsc2, stronger effect = lower value 1.02 | S. cerevisiae deletion strains, locus YLR370C, strain arc18, stronger effect = lower value 0.99 | S. cerevisiae deletion strains, locus YLR371W, strain rom2, stronger effect = lower value 0.974 | S. cerevisiae deletion strains, locus YLR384C, strain iki3, stronger effect = lower value 0.99 | S. cerevisiae deletion strains, locus YLR418C, strain cdc73, stronger effect = lower value 0.978 | S. cerevisiae deletion strains, locus YML016C, strain PPZ1, stronger effect = lower value 0.992 | S. cerevisiae deletion strains, locus YML032C, strain rad52, stronger effect = lower value 0.982 | S. cerevisiae deletion strains, locus YML120C, strain ndi1, stronger effect = lower value 0.983 | S. cerevisiae deletion strains, locus YML124C, strain tub3, stronger effect = lower value 0.975 | S. cerevisiae deletion strains, locus YMR058W, strain fet3, stronger effect = lower value 0.992 | S. cerevisiae deletion strains, locus YMR078C, strain ctf18, stronger effect = lower value 0.979 | S. cerevisiae deletion strains, locus YMR125W, strain sto1, stronger effect = lower value 0.969 | S. cerevisiae deletion strains, locus YMR129W, stronger effect = lower value 0.98 | S. cerevisiae deletion strains, locus YMR205C, strain PFK2, stronger effect = lower value 0.949 | S. cerevisiae deletion strains, locus YMR223W, strain ubp8, stronger effect = lower value 0.975 | S. cerevisiae deletion strains, locus YMR231W, strain pep5, stronger effect = lower value 0.996 | S. cerevisiae deletion strains, locus YMR263W, strain SAP30, stronger effect = lower value 0.977 | S. cerevisiae deletion strains, locus YMR307W, strain GAS1, stronger effect = lower value 0.713 | S. cerevisiae deletion strains, locus YNL067W, strain RPL9B, stronger effect = lower value 0.979 | S. cerevisiae deletion strains, locus YNL071W, strain lat1, stronger effect = lower value 0.944 | S. cerevisiae deletion strains, locus YNL128W, strain TEP1, stronger effect = lower value 0.98 | S. cerevisiae deletion strains, locus YNL153C, strain GIM3, stronger effect = lower value 0.998 | S. cerevisiae deletion strains, locus YNL183C, strain NPR1, stronger effect = lower value 0.911 | S. cerevisiae deletion strains, locus YNL209W, strain ssb2, stronger effect = lower value 0.99 | S. cerevisiae deletion strains, locus YNL233W, strain BNI4, stronger effect = lower value 0.994 | S. cerevisiae deletion strains, locus YNL248C, strain rpa49, stronger effect = lower value 0.987 | S. cerevisiae deletion strains, locus YNL250W, strain rad50, stronger effect = lower value 0.961 | S. cerevisiae deletion strains, locus YNL271C, strain bni1, stronger effect = lower value 0.978 | S. cerevisiae deletion strains, locus YNL298W, strain CLA4, stronger effect = lower value 0.966 | S. cerevisiae deletion strains, locus YNL307C, strain MCK1, stronger effect = lower value 0.952 | S. cerevisiae deletion strains, locus YNL322C, strain KRE1 (second series), stronger effect = lower value 0.981 | S. cerevisiae deletion strains, locus YNL322C, strain KRE1, stronger effect = lower value 0.978 | S. cerevisiae deletion strains, locus YNR049C, strain mso1, stronger effect = lower value 0.976 | S. cerevisiae deletion strains, locus YNR052C, strain pop2, stronger effect = lower value 0.971 | S. cerevisiae deletion strains, locus YOL006C, strain TOP1, stronger effect = lower value 0.94 | S. cerevisiae deletion strains, locus YOL012C, strain htz1 0.914 | S. cerevisiae deletion strains, locus YOL147C, strain pex11, stronger effect = lower value 0.976 | S. cerevisiae deletion strains, locus YOR001W, strain rrp6, stronger effect = lower value 0.979 | S. cerevisiae deletion strains, locus YOR061W, strain CKA2, stronger effect = lower value 0.984 | S. cerevisiae deletion strains, locus YOR069W, strain VPS5, stronger effect = lower value 0.977 | S. cerevisiae deletion strains, locus YOR070C, strain gyp1, stronger effect = lower value 0.983 | S. cerevisiae deletion strains, locus YOR080W, strain dia2, stronger effect = lower value 0.99 | S. cerevisiae deletion strains, locus YOR083W, strain WHI5, stronger effect = lower value 0.98 | S. cerevisiae deletion strains, locus YOR106W, strain vam3, stronger effect = lower value 0.916 | S. cerevisiae deletion strains, locus YOR136W, strain idh2, stronger effect = lower value 0.988 | S. cerevisiae deletion strains, locus YOR144C, strain elg1, stronger effect = lower value 0.973 | S. cerevisiae deletion strains, locus YOR184W, strain ser1, stronger effect = lower value 0.943 | S. cerevisiae deletion strains, locus YOR231W, strain MKK1, stronger effect = lower value 0.945 | S. cerevisiae deletion strains, locus YOR265W, strain rbl2, stronger effect = lower value 0.986 | S. cerevisiae deletion strains, locus YOR270C, strain vph1, stronger effect = lower value 0.846 | S. cerevisiae deletion strains, locus YOR290C, strain snf2, stronger effect = lower value 0.975 | S. cerevisiae deletion strains, locus YOR316C, strain cot1, stronger effect = lower value 0.977 | S. cerevisiae deletion strains, locus YPL055C, strain LGE1, stronger effect = lower value 0.967 | S. cerevisiae deletion strains, locus YPL078C, strain atp4, stronger effect = lower value 0.98 | S. cerevisiae deletion strains, locus YPL106C, strain sse1, stronger effect = lower value 1.02 | S. cerevisiae deletion strains, locus YPL240C, strain hsp82, stronger effect = lower value 0.969 | S. cerevisiae deletion strains, locus YPL241C, strain CIN2, stronger effect = lower value 0.976 | S. cerevisiae deletion strains, locus YPL256C, strain CLN2, stronger effect = lower value 0.973 | S. cerevisiae deletion strains, locus YPR119W, strain clb2, stronger effect = lower value 0.974 | S. cerevisiae deletion strains, locus YPR141C, strain kar3, stronger effect = lower value 0.978 | S. cerevisiae deletion strains, locus YPR163C, strain tif3, stronger effect = lower value 0.97 | S. cerevisiae deletion strains, locus YPR167C, strain met16, stronger effect = lower value 0.984 | S. cerevisiae deletion strains, strain wtn01, stronger effect = lower value 0.965 | S. cerevisiae strains, strain wild type, stronger effect = lower value 0.987
